According to the supplement of paper PMC4466140:

B1: unnamed (peptide)
chain: SAPDIPPRSPNRNAH

These binders were tested against AgAbp1 (assay: SPOT peptide array binding signal intensity (averaged, normalized) (arbitrary units (background-subtracted, floor 0; scale differs between SH3 domains)); higher = stronger binding of the SH3 domain to the peptide).
Outline: (§1)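 E. coli BL21(DE3) was used to express GST-fused SH3 domains from four yeast species, which were then purified on glutathione Sepharose. These were incubated at 10 μg/ml in TBS-based blocking buffer overnight at 4°C on cellulose membranes carrying synthetic 15-mer peptides, in which cysteines were replaced by serines. Binding signal is the replicate average of normalized, background-subtracted spot intensity, in arbitrary units that differ between domains.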

Binder	SPOT peptide array binding signal intensity
B1	≤ 0

These binders were tested against AgBbc1 in the same assay as above.
Outline: as §1

Binder	SPOT peptide array binding signal intensity
B1	498

Each binder was assayed against AgBem1-D1 in the same assay as above.
Outline: as §1

Binder	SPOT peptide array binding signal intensity
B1	≤ 0

These binders were tested against AgBzz1-D1 in the same assay as above.
Outline: as §1

Binder	SPOT peptide array binding signal intensity
B1	34.5

What follows are binders tested against AgBzz1-D2 in the same assay as above.
Outline: as §1

Binder	SPOT peptide array binding signal intensity
B1	≤ 0

The binders below were run against AgCyk3 in the same assay as above.
Outline: as §1

Binder	SPOT peptide array binding signal intensity
B1	≤ 0

Each binder was assayed against AgFus1 in the same assay as above.
Outline: as §1

Binder	SPOT peptide array binding signal intensity
B1	≤ 0

Each binder was assayed against AgHof1 in the same assay as above.
Outline: as §1

Binder	SPOT peptide array binding signal intensity
B1	≤ 0

The binders below were run against AgHse1 in the same assay as above.
Outline: as §1

Binder	SPOT peptide array binding signal intensity
B1	≤ 0

Each binder was assayed against AgLsb1 in the same assay as above.
Outline: as §1

Binder	SPOT peptide array binding signal intensity
B1	324

These binders were tested against AgLsb4 in the same assay as above.
Outline: as §1

Binder	SPOT peptide array binding signal intensity
B1	328

The binders below were run against AgMyo5 in the same assay as above.
Outline: as §1

Binder	SPOT peptide array binding signal intensity
B1	≤ 0

Each binder was assayed against AgNbp2 in the same assay as above.
Outline: as §1

Binder	SPOT peptide array binding signal intensity
B1	3.5

Each binder was assayed against AgRvs167 in the same assay as above.
Outline: as §1

Binder	SPOT peptide array binding signal intensity
B1	36.3

These binders were tested against AgSho1 in the same assay as above.
Outline: as §1

Binder	SPOT peptide array binding signal intensity
B1	≤ 0

Each binder was assayed against AgSla1-D1-D2 in the same assay as above.
Outline: as §1

Binder	SPOT peptide array binding signal intensity
B1	≤ 0

What follows are binders tested against AgSla1-D3 in the same assay as above.
Outline: as §1

Binder	SPOT peptide array binding signal intensity
B1	≤ 0

Each binder was assayed against CaAbp1-D1 in the same assay as above.
Outline: as §1

Binder	SPOT peptide array binding signal intensity
B1	≤ 0

The binders below were run against CaAbp1-D2 in the same assay as above.
Outline: as §1

Binder	SPOT peptide array binding signal intensity
B1	4.5

What follows are binders tested against CaBbc1 in the same assay as above.
Outline: as §1

Binder	SPOT peptide array binding signal intensity
B1	575

What follows are binders tested against CaBem1-D1 in the same assay as above.
Outline: as §1

Binder	SPOT peptide array binding signal intensity
B1	1

These binders were tested against CaBzz1-D1 in the same assay as above.
Outline: as §1

Binder	SPOT peptide array binding signal intensity
B1	85

These binders were tested against CaBzz1-D2 in the same assay as above.
Outline: as §1

Binder	SPOT peptide array binding signal intensity
B1	≤ 0

What follows are binders tested against CaCyk3 in the same assay as above.
Outline: as §1

Binder	SPOT peptide array binding signal intensity
B1	3

These binders were tested against CaFus1 in the same assay as above.
Outline: as §1

Binder	SPOT peptide array binding signal intensity
B1	≤ 0

Each binder was assayed against CaHof1 in the same assay as above.
Outline: as §1

Binder	SPOT peptide array binding signal intensity
B1	≤ 0

Each binder was assayed against CaHse1 in the same assay as above.
Outline: as §1

Binder	SPOT peptide array binding signal intensity
B1	9.75

Each binder was assayed against CaLsb1 in the same assay as above.
Outline: as §1

Binder	SPOT peptide array binding signal intensity
B1	0.25

Each binder was assayed against CaLsb4 in the same assay as above.
Outline: as §1

Binder	SPOT peptide array binding signal intensity
B1	4890

What follows are binders tested against CaMyo5 in the same assay as above.
Outline: as §1

Binder	SPOT peptide array binding signal intensity
B1	≤ 0

These binders were tested against CaNbp2 in the same assay as above.
Outline: as §1

Binder	SPOT peptide array binding signal intensity
B1	≤ 0

The binders below were run against CaRvs167 in the same assay as above.
Outline: as §1

Binder	SPOT peptide array binding signal intensity
B1	321

Each binder was assayed against CaRvs167-3 in the same assay as above.
Outline: as §1

Binder	SPOT peptide array binding signal intensity
B1	1

Each binder was assayed against CaSho1 in the same assay as above.
Outline: as §1

Binder	SPOT peptide array binding signal intensity
B1	≤ 0

The binders below were run against CaSla1-D1-D2 in the same assay as above.
Outline: as §1

Binder	SPOT peptide array binding signal intensity
B1	290

The binders below were run against CaSla1-D3 in the same assay as above.
Outline: as §1

Binder	SPOT peptide array binding signal intensity
B1	≤ 0

These binders were tested against ScAbp1 in the same assay as above.
Outline: as §1

Binder	SPOT peptide array binding signal intensity
B1	4.5
